# A number with no mark means an inactive call. Results filed as inconclusive are left out. Entries that show only a call come without a potency. Activity calls are given as the source filed them. Unless noted, calls come from the whole dose curve.
# Tests used:
# Aromatase (Homo sapiens) = Aromatase (Homo sapiens) (UniProt P11511); assay: qHTS assay to identify aromatase inhibitors (AID 743083; active = well fitted curve in the direction sought with a large enough effect in the repeat runs; an effect the other way counts as inactive or inconclusive; note: nearly all actives have a fitted effect of over 55% in size; note: potency is the fitted concentration of half-maximal effect)
# [1] = qHTS assay to identify small molecule agonists of the estrogen related receptor (ERR) signaling pathway (AID 1224820; active = well fitted curve in the direction sought with a large enough effect in the repeat runs; an effect the other way counts as inactive or inconclusive)
# Procedure, shortened: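 Following a 6 h settling period, 2,000 ERR cells per well receive DMSO-dissolved compounds by pin tool and incubate 18 h at 37 C; agonist activity is scored from One-Glo luminescence read 30 min post-addition.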
# [2] = system: estrogen-related receptor alpha (ERRalpha) with PGC-1alpha coactivator, human; assay: qHTS assay to identify small molecule antagonists of the estrogen related receptor signaling pathway with the pleiotropic PPARgamma coactivator (PGC) (AID 1224821);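 note: lower luminescence signal means antagonism of PGC/ERR signalling; nearly all actives have a fitted effect of over 50% in size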
# Procedure, shortened: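 Screening used NTP's PGC/ERR cells, dosed via pin tool with compound in DMSO alongside positive and negative controls. After 18 h at 37 C, One-Glo reagent sat 30 min at room temperature before luminescence detection.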
# [3] = qHTS assay to identify small molecule antagonists of the estrogen related receptor signaling pathway with the pleiotropic PPARgamma coactivator (PGC) cell viability counter screen (AID 1224822; active = well fitted curve in the direction sought with a large enough effect in the repeat runs; an effect the other way counts as inactive or inconclusive)
# Procedure, shortened: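 Fluorescence read-out of CellTiter-Fluor after 30 min at 37 C; PGC/ERR cells, 2,000 per well, had been exposed to DMSO-dissolved compounds for 17.5 h following a 6 h pre-incubation.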
# [4] = qHTS assay to identify small molecule agonists of the estrogen related receptor signaling pathway with the pleiotropic PPARgamma coactivator (PGC) (AID 1224823; active = well fitted curve in the direction sought with a large enough effect in the repeat runs; an effect the other way counts as inactive or inconclusive)
# Procedure, shortened: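 In this quantitative high-throughput screen, an 18 h, 37 C treatment of PGC/ERR cells with compounds in DMSO preceded a One-Glo luminescence read taken after 30 min at room temperature.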
# [5] = qHTS assay to identify small molecule agonists of H2AX (AID 1224845; active = well fitted activation curve with a large enough effect in the signal ratio in the repeat runs, not every such curve was filed as active; the % refers to the signal ratio)
# Procedure, shortened: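 Wild-type CHO-K1 cells plated overnight, then exposed 3 hr at 37C to compounds at 15 concentrations (0.76% DMSO). Lysed, then HTRF anti-pH2AX(S139)-cryptate/anti-H2AX-d2 detection after 24 hr at room temperature; emissions 665 and 620 nm.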
# [6] = qHTS assay to identify small molecule agonists of the estrogen related receptor (ERR) signaling pathway from Tox21 library (AID 1224849); conditions: ERR reporter cell line, ONE-Glo luciferase, 18 h; at 92.4 µM (top of the series) unless noted; note: nearly all actives have a fitted effect of over 15% in size
# Procedure, shortened: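 Luminescence readout (ONE-Glo, 30 min RT) after 18 h compound exposure at 37 C of NTP-supplied ERR reporter cells; cells were plated 6 h before compound addition by pin tool.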
# [7] = A CellTox Green Cytotoxicity Assay to monitor cytotoxicity in HepG2 cells - 0 hour (AID 1224882; active = well fitted curve in the direction sought with a large enough effect in the repeat runs; an effect the other way counts as inactive or inconclusive; note: nearly all actives have a fitted effect of over 35% in size)
# Procedure, shortened: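 HepG2, 600 cells/well premixed w/ CellTox Green; 5 h settle, 37 C/5% CO2; pintool cpd add (DMSO); 37 C, 40 h; fluorescence read at 0, 8, 16, 24, 32, 40 h.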
# [8] = qHTS assay to identify small molecule HDAC inhibitors (AID 1259364; active = well fitted curve in the direction sought with a large enough effect in the repeat runs; an effect the other way counts as inactive or inconclusive;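 note: wild-type HCT-116 cells with endogenous class I/II HDAC activity; top concentration of the series differs between compounds; nearly all actives have a fitted effect of over 45% in size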)
# Procedure, shortened: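 HCT-116 (wild type), 1,500 cells/well, overnight; compound 2 hr 37C 5% CO2; HDAC-Glo I/II reagent 30 min RT; luminescence readout.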
# [9] = qHTS assay to identify small molecule agonists of the sonic hedgehog signaling (Shh) pathway (AID 1259368);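 note: NIH/3T3-derived 3T3Gli1-Luc cells carrying a stable Gli1-driven firefly luciferase reporter; nearly all actives have a fitted effect of over 15% in size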
# Procedure, shortened: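 Read-out: firefly luciferase luminescence from a Gli1 response element reporter stably integrated in NIH/3T3-derived 3T3Gli1-Luc cells, measured 30 min at room temperature after reagent addition. Compound exposure lasted 24 hr at 37 C, 5% CO2.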
# [10] = Caspase-3/7 induction in CHO-K1 cells by small molecules, qHTS assay (AID 1346980; active = well fitted curve in the direction sought with a large enough effect in the repeat runs; an effect the other way counts as inactive or inconclusive; note: nearly all actives have a fitted effect of over 15% in size)
# Procedure, shortened: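 Wild-type cells were seeded at 1,500 per well and settled 5 hr at 37 C, 5% CO2, then exposed to DMSO-dissolved compounds for 17 hr. Caspase-Glo 3/7 reagent was added, and luminescence was read after 30min at room temperature.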
# [11] = target: Acetylcholinesterase (Homo sapiens) (UniProt P22303); assay: Acetylcholinesterase (AChE) small molecule antagonists: colormetric cell-based qHTS assay (AID 1347395); note: nearly all actives have a fitted effect of over 30% in size
# Procedure, shortened: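 After overnight attachment at 37 C, SH-SY5Y cells get 30 min compound exposure; detection cocktail (acetylthiocholine, DTNB) then incubates 90 min at 37 C, and absorbance reflects AChE-generated thiocholine.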
# [12] = target: Acetylcholinesterase (Homo sapiens) (UniProt P22303); assay: Acetylcholinesterase (AChE) small molecule antagonists: enzyme-based qHTS assay (AID 1347397); conditions: Potency: AChE enzyme activity inhibition; outcome: AChE enzyme activity inhibition; note: nearly all actives have a fitted effect of over 55% in size
# Procedure, shortened: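 Compound or DMSO vehicle was pin-transferred onto recombinant human AChE (50 mU/mL as dispensed) and left 30 min at room temperature. Acetylthiocholine with DTNB then started the reaction, read colorimetrically 10 min later.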
# [13] = target: Acetylcholinesterase (Homo sapiens) (UniProt P22303); assay: Acetylcholinesterase (AChE) small molecule antagonists: fluorescence cell-based qHTS assay (AID 1347398); conditions: Potency: AChE activity; outcome: AChE activity; note: nearly all actives have a fitted effect of over 50% in size
# Procedure, shortened: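 Using neuroblastoma SH-SY5Y cells as the enzyme source, test chemicals are preincubated 30 min at 37 C; AChE-driven acetylthiocholine cleavage is then quantified by thiocholine-dependent Thiolite Green fluorescence after 40 min at room temperature.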
# [14] = target: Acetylcholinesterase (Homo sapiens) (UniProt P22303); assay: Acetylcholinesterase (AChE) small molecule antagonists: enzyme-based qHTS assay with human liver microsomes (AID 1347399); conditions: Potency: qHTS inhibition; outcome: qHTS inhibition; note: nearly all actives have a fitted effect of over 60% in size; note: potency is the fitted concentration of half-maximal effect
# Procedure, shortened: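 Recombinant human AChE (50 mU/mL in the enzyme mix) and human liver microsomes (0.25 mg/mL final) were preincubated with compound and NADPH (0.25 mg/mL final) for 30 min at 37 C. Acetylthiocholine/DTNB was then added; thiocholine was read colorimetrically after 10 min at room temperature.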
# [15] = target: Aryl hydrocarbon receptor (Homo sapiens) (UniProt P35869); assay: qHTS assay to identify small molecule that activate the aryl hydrocarbon receptor (AhR) signaling pathway (AID 743085; active = well fitted curve in the direction sought with a large enough effect in the repeat runs; an effect the other way counts as inactive or inconclusive;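 note: HG2L7.5c1 human HepG2 liver cells with stably integrated DRE-driven firefly reporter; nearly all actives have a fitted effect of over 15% in size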)
# Procedure, shortened: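 Stably transfected human liver carcinoma cells (HG2L7.5c1; 20 DRE-firefly luciferase) were incubated 5 h, dosed, and kept 24 h at 37C. Agonism was scored from increased luciferase luminescence.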
# [16] = qHTS assay to identify small molecule antagonists of the retinoic acid receptor (RAR) signaling pathway (AID 1159552; active = well fitted curve in the direction sought with a large enough effect in the repeat runs; an effect the other way counts as inactive or inconclusive; note: nearly all actives have a fitted effect of over 50% in size; note: potency is the fitted concentration of half-maximal effect)
# Procedure, shortened: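 Test chemicals and DMSO controls were pin-transferred onto C3RL4 cells a day after seeding; retinol (1 uM final) followed at once. Luminescent reporter output was quantified after 6 hr of co-incubation and 30 min with detection reagent.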
# [17] = qHTS assay to identify small molecule antagonists of the estrogen related receptor (ERR) signaling pathway - cell viability counter screen (AID 1224818; active = well fitted curve in the direction sought with a large enough effect in the repeat runs; an effect the other way counts as inactive or inconclusive)
# Procedure, shortened: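 Fluorescence from CellTiter-Fluor, read 30 min after reagent addition at 37 C, measured viability of ERR cells exposed to compounds for 17.5 h. Cells had settled 6 h before dosing.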
# [18] = qHTS assay to identify small molecule antagonists of the estrogen related receptor (ERR) signaling pathway (AID 1224819; active = well fitted curve in the direction sought with a large enough effect in the repeat runs; an effect the other way counts as inactive or inconclusive;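 note: luminescence from an ERR-driven luciferase reporter measured with One-Glo reagent; nearly all actives have a fitted effect of over 50% in size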)
# Procedure, shortened: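 Luminescence readout (One-Glo, 30 min, RT) of ERR cell line after 18 h compound exposure at 37 C; cells seeded 2,000/well, pre-incubated 6 h, compounds pinned from DMSO stocks.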
# [19] = Caspase-3/7 induction in HepG2 cells by small molecules, qHTS assay (AID 1346978; active = well fitted curve in the direction sought with a large enough effect in the repeat runs; an effect the other way counts as inactive or inconclusive; note: nearly all actives have a fitted effect of over 15% in size)
# Procedure, shortened: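 Wild-type HepG2 cells (2,000/well) were settled 5 h at 37 C, 5% CO2, then exposed to compounds in DMSO for 17 h. Caspase-3/7 activity was read by luminescence 30 min after adding Caspase-Glo 3/7 reagent at room temperature.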
# Aromatase (Homo sapiens), sequence (P11511 whole entry, looked up): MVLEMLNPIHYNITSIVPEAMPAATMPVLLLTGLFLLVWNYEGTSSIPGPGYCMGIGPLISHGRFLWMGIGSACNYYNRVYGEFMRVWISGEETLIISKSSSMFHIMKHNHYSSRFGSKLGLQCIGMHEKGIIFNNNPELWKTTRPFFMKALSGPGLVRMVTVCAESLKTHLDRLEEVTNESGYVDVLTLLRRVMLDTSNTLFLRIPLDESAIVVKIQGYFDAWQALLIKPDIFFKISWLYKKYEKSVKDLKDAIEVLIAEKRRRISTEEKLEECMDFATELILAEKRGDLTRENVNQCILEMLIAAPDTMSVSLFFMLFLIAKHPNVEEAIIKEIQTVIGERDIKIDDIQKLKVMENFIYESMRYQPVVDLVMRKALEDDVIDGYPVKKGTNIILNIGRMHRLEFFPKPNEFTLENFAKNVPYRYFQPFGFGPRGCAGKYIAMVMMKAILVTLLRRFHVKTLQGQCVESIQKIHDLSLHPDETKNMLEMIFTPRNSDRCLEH
# Acetylcholinesterase (Homo sapiens), sequence (P22303 whole entry, looked up): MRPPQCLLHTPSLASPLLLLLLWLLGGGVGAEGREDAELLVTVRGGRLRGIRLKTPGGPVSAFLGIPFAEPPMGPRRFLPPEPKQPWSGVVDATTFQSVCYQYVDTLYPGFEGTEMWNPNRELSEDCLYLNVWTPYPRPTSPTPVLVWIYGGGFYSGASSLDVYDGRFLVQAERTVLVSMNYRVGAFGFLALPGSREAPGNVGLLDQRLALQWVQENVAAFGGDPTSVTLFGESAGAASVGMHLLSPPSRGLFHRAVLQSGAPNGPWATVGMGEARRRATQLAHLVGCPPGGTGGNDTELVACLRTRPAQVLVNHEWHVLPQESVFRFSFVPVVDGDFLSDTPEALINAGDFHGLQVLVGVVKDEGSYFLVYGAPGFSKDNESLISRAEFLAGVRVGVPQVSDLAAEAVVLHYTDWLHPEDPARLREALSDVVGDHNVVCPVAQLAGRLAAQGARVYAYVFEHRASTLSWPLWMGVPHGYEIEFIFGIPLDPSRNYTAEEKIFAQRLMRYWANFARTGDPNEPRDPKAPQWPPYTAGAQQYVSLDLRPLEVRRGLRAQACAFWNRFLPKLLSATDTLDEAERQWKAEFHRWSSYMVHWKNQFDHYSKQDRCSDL
# Aryl hydrocarbon receptor (Homo sapiens), sequence (P35869 whole entry, looked up): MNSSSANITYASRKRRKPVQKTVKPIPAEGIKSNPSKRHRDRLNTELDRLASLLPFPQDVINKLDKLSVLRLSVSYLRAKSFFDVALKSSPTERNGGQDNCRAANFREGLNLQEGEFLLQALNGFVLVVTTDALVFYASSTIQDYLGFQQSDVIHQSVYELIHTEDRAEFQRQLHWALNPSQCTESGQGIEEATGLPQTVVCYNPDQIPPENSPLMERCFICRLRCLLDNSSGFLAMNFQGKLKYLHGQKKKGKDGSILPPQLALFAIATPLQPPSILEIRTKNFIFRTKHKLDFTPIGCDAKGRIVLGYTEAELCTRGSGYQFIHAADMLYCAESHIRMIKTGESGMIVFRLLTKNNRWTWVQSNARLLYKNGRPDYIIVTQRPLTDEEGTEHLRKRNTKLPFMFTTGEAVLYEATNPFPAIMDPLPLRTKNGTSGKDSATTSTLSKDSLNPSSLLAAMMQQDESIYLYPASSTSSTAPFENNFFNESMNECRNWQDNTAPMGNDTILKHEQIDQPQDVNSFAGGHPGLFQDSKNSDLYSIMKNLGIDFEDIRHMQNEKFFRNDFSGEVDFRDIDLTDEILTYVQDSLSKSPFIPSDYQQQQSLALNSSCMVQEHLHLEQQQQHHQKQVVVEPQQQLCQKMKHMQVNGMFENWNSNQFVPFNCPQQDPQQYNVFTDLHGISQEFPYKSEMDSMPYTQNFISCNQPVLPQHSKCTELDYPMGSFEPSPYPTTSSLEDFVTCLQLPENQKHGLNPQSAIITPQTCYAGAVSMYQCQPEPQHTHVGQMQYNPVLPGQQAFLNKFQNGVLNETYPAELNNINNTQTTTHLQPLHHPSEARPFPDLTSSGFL
structure (smiles),measurement,setting,value
Nc1ccc([N+](=O)[O-])cc1,Potency,Aromatase (Homo sapiens),inactive
same,Potency,[1],inactive
same,Potency,[2],inactive
same,Potency,[3],inactive
same,Potency,[4],inactive
same,Potency,[5],inactive
same,"activity change, positive = activation",[6],-29.9%
same,Potency,[7],inactive
same,outcome,[8],inactive
same,outcome,[9],inactive
same,outcome,[10],inactive
same,Potency,[11],inactive
same,Potency,[12],inactive
same,Potency,[13],inactive
same,Potency,[14],inactive
O=[N+]([O-])c1c(Cl)c(Cl)cc(Cl)c1Cl,Potency,[15],inactive
same,Potency,[16],inactive
same,Potency,[17],inactive
same,Potency,[18],inactive
same,Potency,[1],inactive
same,Potency,[2],inactive
same,Potency,[3],inactive
same,"activity change, positive = activation",[6],0.621%
same,Potency,[7],inactive
same,outcome,[8],inactive
same,outcome,[9],inactive
same,Potency,[19],inactive
same,outcome,[10],inactive
same,Potency,[11],inactive
same,Potency,[12],inactive
same,Potency,[13],inactive
same,Potency,[14],inactive
CCN(CC)C(=O)Cl,Potency,[5],inactive
same,"activity change, positive = activation",[6],-1.51%
same,Potency,[7],inactive
same,outcome,[8],inactive
same,outcome,[9],inactive
same,Potency,[19],inactive
same,outcome,[10],inactive
same,Potency,[11],inactive
same,Potency,[12],inactive
same,Potency,[13],inactive
same,Potency,[14],inactive
ClC(Cl)=C(c1ccc(Cl)cc1)c1ccccc1Cl,Potency,[7],inactive
same,outcome,[8],inactive
same,outcome,[9],inactive
same,Potency,[19],inactive
same,outcome,[10],inactive
same,Potency,[11],inactive
same,Potency,[12],inactive
same,Potency,[13],inactive
O=C(c1ccc(Cl)cc1)c1ccc(Cl)cc1,Potency,[19],inactive
same,Potency,[11],inactive
same,Potency,[12],inactive
same,Potency,[13],inactive
same,Potency,[14],inactive
Cc1ccc(N(SC(F)(Cl)Cl)S(=O)(=O)N(C)C)cc1,Potency,Aromatase (Homo sapiens),3.86 µM (active)
same,Potency,[15],inactive
same,Potency,[16],13.7 µM (active)
same,Potency,[5],inactive
same,"activity change, positive = activation",[6],-74.2%
same,Potency,[7],inactive
same,outcome,[8],inactive
same,outcome,[9],inactive
same,Potency,[19],inactive
same,outcome,[10],inactive
same,Potency,[11],inactive
same,Potency,[14],71 µM (active)
Brc1cc(Br)cc(Br)c1,Potency,[5],inactive
same,"activity change, positive = activation",[6],-1.12%
same,Potency,[19],inactive
same,Potency,[11],inactive
same,Potency,[12],inactive
same,Potency,[13],inactive
same,Potency,[14],inactive
Cc1cc(C)c(C(=O)P(=O)(c2ccccc2)c2ccccc2)c(C)c1,Potency,[16],inactive
same,"activity change, positive = activation",[6],-54.9%
same,Potency,[7],inactive
same,outcome,[8],inactive
same,outcome,[9],inactive
same,Potency,[19],inactive
same,outcome,[10],inactive
same,Potency,[11],inactive
same,Potency,[12],inactive
same,Potency,[13],inactive
same,Potency,[14],inactive
O=[N+]([O-])c1cc(C(F)(F)F)ccc1Cl,Potency,Aromatase (Homo sapiens),inactive
same,"activity change, positive = activation",[6],-5.28%
same,Potency,[11],inactive
same,Potency,[12],inactive
same,Potency,[13],inactive
same,Potency,[14],inactive
Brc1c2ccccc2c(Br)c2ccccc12,"activity, negative = inhibition",Aromatase (Homo sapiens),2.07% [at 8.47 µM]
same,activation,[15],-3.68% [at 8.47 µM]
same,"activity, negative = inhibition",[16],4.27% [at 8.39 µM]
same,activation (H2AX phosphorylation),[5],-2.5% [at 14 µM]
same,"activity, negative = inhibition",[11],0.841% [at 10.5 µM]
same,"activity change, negative = inhibition",[12],0.273% [at 10.5 µM]
same,"activity change, negative = inhibition",[13],6.02% [at 10.5 µM]
same,"activity change, negative = inhibition",[14],1.07% [at 10.5 µM]
OCC(c1ccc(Cl)cc1)c1ccc(Cl)cc1,Potency,Aromatase (Homo sapiens),30.6 µM (active)
same,Potency,[16],43.3 µM (active)
same,Potency,[5],inactive
same,Potency,[7],inactive
same,outcome,[8],inactive
same,outcome,[9],inactive
same,outcome,[10],inactive
same,Potency,[11],inactive
same,Potency,[12],inactive
same,Potency,[13],inactive
same,Potency,[14],inactive
